Reference: PubChem BioAssay (Tox21)
Records with an inconclusive call do not appear. Activity calls are given as the source filed them. The call rests on the fitted dose curve; in most records, active means well fitted curve in the direction sought with a large enough effect in the repeat runs; inconclusive means weak or mixed curves; inactive means no such curve, though single readings can be large; an effect the other way counts as inactive or inconclusive.

Tests used:
[1] = Caspase-3/7 induction in HepG2 cells by small molecules, qHTS assay (AID 1346978); further: nearly all actives have a fitted effect of over 15% in size
Method in brief: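 Wild-type HepG2 cells, 2,000/well, settled 5 hr at 37 C and 5% CO2, then compound-treated for 17 hr; caspase-3/7 activity read by luminescent Caspase-Glo 3/7 after 30 min at room temperature.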

[2] = Caspase-3/7 induction in CHO-K1 cells by small molecules, qHTS cell viability counter screen (AID 1346979); further: nearly all actives have a fitted effect of over 35% in size
Method in brief: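 CellTiter-Fluor viability check, qHTS format: wild-type CHO-K1, 16hr compound treatment, 1hr reagent incubation, fluorescence read.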

[3] = Caspase-3/7 induction in CHO-K1 cells by small molecules, qHTS assay (AID 1346980); further: nearly all actives have a fitted effect of over 15% in size
Method in brief: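 Wild-type CHO-K1 cells exposed to compounds for 17hr at 37 C, 5% CO2. Caspase-3/7 activity then measured by Caspase-Glo 3/7 luminescence after 30min at room temperature.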

[4] = Caspase-3/7 induction in HepG2 cells by small molecules, qHTS cell viability counter screen (AID 1346981); further: series mostly up to about 92 µM; nearly all actives have a fitted effect of over 30% in size
Method in brief: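 Wild-type HepG2 cells, 2,000/well, settled 5 hr at 37 C, 5% CO2 before compound addition. Viability read by CellTiter-Fluor fluorescence, reagent added after 16 hr compound exposure, then 1 hr at 37C, in the same wells as the caspase read.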

[5] = target: Nuclear receptor subfamily 1 group I member 2 (Homo sapiens) (UniProt O75469); experiment: Human pregnane X receptor (PXR) small molecule agonists, qHTS assay (AID 1346982); further: nearly all actives have a fitted effect of over 35% in size; further: potency means the concentration at half of the fitted maximal effect
Nuclear receptor subfamily 1 group I member 2 (Homo sapiens), sequence (O75469 whole entry, looked up): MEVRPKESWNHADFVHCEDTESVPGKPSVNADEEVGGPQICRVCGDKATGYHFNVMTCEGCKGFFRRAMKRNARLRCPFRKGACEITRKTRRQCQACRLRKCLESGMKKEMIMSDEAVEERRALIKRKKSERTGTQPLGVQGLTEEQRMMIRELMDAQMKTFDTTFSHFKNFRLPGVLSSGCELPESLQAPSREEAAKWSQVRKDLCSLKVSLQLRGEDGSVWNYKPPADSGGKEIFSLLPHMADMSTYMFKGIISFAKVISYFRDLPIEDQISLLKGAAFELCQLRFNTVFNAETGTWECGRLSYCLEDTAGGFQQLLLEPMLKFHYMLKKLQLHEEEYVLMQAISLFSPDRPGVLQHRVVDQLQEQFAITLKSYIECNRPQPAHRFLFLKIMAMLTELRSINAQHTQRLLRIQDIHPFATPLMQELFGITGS
Method in brief: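 PXR-Luc HepG2 reporter cells (CYP3A4-driven luciferase) in 5% charcoal-stripped FBS medium, plated 5 h before compound addition, then treated 24 h at 37C. Luciferase read by ONE-Glo luminescence after 30 min at room temperature.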

[6] = target: Cytochrome P450 2D6 (Homo sapiens) (UniProt P10635); experiment: Cytochrome P450 Family 2 Subfamily D Member 6 (CYP2D6) small molecule antagonists: luciferase reporter qHTS assay (AID 1671196); further: nearly all actives have a fitted effect of over 50% in size; further: potency means the concentration at half of the fitted maximal effect
Cytochrome P450 2D6 (Homo sapiens), sequence (P10635 whole entry, looked up): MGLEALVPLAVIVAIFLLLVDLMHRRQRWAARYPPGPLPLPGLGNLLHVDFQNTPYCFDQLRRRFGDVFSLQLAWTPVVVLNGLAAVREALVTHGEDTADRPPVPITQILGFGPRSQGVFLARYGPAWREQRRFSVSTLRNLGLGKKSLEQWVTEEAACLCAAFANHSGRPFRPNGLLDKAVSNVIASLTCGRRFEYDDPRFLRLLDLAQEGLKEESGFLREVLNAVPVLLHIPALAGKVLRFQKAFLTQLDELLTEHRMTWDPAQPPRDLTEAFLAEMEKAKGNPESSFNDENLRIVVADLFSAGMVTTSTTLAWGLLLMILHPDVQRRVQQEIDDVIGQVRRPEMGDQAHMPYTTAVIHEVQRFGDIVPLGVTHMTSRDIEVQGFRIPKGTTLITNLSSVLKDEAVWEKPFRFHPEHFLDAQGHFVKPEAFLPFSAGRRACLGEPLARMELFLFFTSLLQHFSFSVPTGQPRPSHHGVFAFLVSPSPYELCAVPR
Method in brief: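 Cell-free P450-Glo system: CYP2D6 with proluciferin substrate was pre-incubated with compound for 10 min, then reacted with NADPH regeneration for 1 h at room temperature. Luciferin product was detected after 20 min, and data were reported as relative luminescence units.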

[7] = target: Cytochrome P450 1A2 (Homo sapiens) (UniProt P05177); experiment: Cytochrome P450 Family 1 Subfamily A Member 2 (CYP1A2) small molecule antagonists: luciferase reporter qHTS assay (AID 1671199); further: nearly all actives have a fitted effect of over 50% in size; further: potency means the concentration at half of the fitted maximal effect
Cytochrome P450 1A2 (Homo sapiens), sequence (P05177 whole entry, looked up): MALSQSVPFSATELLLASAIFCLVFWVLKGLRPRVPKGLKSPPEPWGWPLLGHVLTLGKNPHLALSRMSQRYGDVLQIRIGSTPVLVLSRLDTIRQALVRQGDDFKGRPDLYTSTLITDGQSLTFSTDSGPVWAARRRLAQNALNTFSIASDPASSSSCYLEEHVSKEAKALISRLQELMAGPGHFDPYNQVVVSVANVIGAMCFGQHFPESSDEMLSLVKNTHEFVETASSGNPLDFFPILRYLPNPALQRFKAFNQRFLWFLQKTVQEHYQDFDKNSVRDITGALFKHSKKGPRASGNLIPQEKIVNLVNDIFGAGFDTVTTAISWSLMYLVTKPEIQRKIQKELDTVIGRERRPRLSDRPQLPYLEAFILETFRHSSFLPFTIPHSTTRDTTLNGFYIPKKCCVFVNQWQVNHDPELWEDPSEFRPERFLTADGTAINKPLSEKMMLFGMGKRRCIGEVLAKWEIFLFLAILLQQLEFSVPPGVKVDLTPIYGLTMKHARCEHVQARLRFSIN
Method in brief: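 P450-Glo CYP1A2 enzyme–proluciferin substrate mix with compound 10 min at room temperature, then NADPH regeneration 1 h at room temperature. Luciferin detection reagent added, luminescence read after 20 min; furafylline positive control.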

[8] = target: Voltage-gated inwardly rectifying potassium channel KCNH2 (Homo sapiens) (UniProt Q12809); experiment: Human Ether-a-go-go-Related Gene (hERG) channel small molecule antagonists: fluorescence cell-based qHTS assay (AID 1671200);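 further: hERG-expressing U2OS cells given a thallium stimulus after FluxOR II dye loading; series mostly up to about 77 µM; nearly all actives have a fitted effect of over 50% in size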
Voltage-gated inwardly rectifying potassium channel KCNH2 (Homo sapiens), sequence (Q12809 whole entry, looked up): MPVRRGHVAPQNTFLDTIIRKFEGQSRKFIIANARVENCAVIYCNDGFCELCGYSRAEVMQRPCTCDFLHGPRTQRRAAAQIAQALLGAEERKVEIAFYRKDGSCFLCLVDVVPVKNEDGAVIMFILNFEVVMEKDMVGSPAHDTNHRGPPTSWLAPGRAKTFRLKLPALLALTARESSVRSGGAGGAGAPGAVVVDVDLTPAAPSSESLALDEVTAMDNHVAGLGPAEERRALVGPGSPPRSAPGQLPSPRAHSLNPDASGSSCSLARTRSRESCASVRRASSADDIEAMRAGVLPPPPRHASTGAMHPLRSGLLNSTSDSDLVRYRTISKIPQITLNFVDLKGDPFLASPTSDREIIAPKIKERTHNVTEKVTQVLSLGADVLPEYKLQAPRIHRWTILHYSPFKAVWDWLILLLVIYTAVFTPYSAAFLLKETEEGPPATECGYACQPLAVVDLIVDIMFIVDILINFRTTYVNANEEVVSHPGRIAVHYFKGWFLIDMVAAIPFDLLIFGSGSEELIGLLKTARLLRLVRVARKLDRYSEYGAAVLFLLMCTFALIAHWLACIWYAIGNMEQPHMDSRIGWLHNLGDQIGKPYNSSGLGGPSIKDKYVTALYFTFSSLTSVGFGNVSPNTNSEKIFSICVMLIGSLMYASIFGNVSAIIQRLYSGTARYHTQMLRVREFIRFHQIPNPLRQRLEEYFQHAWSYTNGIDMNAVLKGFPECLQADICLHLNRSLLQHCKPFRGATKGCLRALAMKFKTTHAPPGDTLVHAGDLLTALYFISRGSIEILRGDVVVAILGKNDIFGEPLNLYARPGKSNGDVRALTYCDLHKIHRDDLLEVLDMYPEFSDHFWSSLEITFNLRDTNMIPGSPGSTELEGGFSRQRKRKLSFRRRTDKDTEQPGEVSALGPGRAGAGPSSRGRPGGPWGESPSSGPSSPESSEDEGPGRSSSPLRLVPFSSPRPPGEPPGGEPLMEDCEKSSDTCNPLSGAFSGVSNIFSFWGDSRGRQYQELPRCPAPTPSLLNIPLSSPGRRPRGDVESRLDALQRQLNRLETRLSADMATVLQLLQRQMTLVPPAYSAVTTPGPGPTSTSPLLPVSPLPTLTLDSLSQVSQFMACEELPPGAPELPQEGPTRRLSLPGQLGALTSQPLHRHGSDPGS
Method in brief: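 Kinetic two-minute fluorescence traces, sampled at 1 s, were collected following thallium stimulus of U2OS cells (1000 per well) that had been cultured overnight at 37 C and loaded with FluxOR II.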

[9] = target: Cytochrome P450 3A4 (Homo sapiens) (UniProt P08684); experiment: Cytochrome P450 Family 3 Subfamily A Member 4 (CYP3A4) small molecule antagonists: luciferase reporter qHTS assay (AID 1671201); further: nearly all actives have a fitted effect of over 50% in size; further: potency means the concentration at half of the fitted maximal effect
Cytochrome P450 3A4 (Homo sapiens), sequence (P08684 whole entry, looked up): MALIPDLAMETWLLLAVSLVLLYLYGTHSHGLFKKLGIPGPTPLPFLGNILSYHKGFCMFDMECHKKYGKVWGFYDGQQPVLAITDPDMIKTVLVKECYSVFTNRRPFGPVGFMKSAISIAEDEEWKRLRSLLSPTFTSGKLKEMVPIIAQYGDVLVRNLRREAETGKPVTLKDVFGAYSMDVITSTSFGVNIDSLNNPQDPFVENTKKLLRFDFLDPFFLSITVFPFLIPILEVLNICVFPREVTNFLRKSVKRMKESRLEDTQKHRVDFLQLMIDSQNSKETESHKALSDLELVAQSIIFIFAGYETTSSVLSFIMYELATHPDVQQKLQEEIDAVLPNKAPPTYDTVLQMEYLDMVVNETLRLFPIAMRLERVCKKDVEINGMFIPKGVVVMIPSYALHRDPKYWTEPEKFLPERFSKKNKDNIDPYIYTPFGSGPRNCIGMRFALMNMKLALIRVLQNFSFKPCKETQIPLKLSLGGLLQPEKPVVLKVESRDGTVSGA
Method in brief: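 Proluciferin-to-luciferin conversion by CYP3A4, NADPH-regenerated, 1 h RT; luminescence read as RLU. Ketoconazole as control.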

[10] = target: Cytochrome P450 2C19 (Homo sapiens) (UniProt P33261); experiment: Cytochrome P450 Family 2 Subfamily C Member 19 (CYP2C19) small molecule antagonists: luciferase reporter qHTS assay (AID 1671197); further: nearly all actives have a fitted effect of over 65% in size; further: potency means the concentration at half of the fitted maximal effect
Cytochrome P450 2C19 (Homo sapiens), sequence (P33261 whole entry, looked up): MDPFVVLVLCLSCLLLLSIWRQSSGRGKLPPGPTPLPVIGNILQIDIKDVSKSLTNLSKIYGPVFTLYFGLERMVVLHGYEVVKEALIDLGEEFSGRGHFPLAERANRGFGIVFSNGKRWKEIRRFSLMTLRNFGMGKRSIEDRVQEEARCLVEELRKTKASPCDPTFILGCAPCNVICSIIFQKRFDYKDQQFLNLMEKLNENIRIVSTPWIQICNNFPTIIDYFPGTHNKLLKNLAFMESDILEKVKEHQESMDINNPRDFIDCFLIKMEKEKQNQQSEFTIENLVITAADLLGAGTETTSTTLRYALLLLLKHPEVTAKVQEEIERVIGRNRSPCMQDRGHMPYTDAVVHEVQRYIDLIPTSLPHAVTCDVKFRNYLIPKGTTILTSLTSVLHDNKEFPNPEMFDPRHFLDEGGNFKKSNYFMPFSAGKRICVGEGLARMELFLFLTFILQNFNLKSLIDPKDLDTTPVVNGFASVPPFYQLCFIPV
Method in brief: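 Quantitative high-throughput screen of the Tox21 library using CYP2C19 with proluciferin substrate. Reaction: NADPH regeneration, 37C, 1 h, after 10 min compound preincubation at room temperature. Readout: luminescence.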

[11] = target: Cytochrome P450 2C9 (Homo sapiens) (UniProt P11712); experiment: Cytochrome P450 Family 2 Subfamily C Member 9 (CYP2C9) small molecule antagonists: luciferase reporter qHTS assay (AID 1671198); further: nearly all actives have a fitted effect of over 50% in size; further: potency means the concentration at half of the fitted maximal effect
Cytochrome P450 2C9 (Homo sapiens), sequence (P11712 whole entry, looked up): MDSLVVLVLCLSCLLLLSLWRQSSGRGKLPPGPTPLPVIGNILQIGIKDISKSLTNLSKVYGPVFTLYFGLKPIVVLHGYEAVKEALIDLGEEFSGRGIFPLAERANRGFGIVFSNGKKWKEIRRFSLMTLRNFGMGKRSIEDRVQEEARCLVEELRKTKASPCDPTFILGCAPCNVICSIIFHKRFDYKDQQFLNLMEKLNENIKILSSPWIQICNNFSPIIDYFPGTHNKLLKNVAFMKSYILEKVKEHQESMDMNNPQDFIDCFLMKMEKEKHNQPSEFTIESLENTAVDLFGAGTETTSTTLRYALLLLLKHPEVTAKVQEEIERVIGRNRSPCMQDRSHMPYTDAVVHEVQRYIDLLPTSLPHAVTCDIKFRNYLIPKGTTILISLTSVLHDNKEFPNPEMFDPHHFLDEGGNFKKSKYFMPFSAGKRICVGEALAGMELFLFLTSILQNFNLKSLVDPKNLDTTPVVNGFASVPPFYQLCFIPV
Method in brief: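 P450-Glo proluciferin substrate with CYP2C9 enzyme; 10 min RT preincubation, then NADPH regeneration 1 h at 37C; luciferin detection reagent 20 min RT, luminescence in relative luminescence units.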

Measured: Potency

Nc1c(I)cc(I)c(C(=O)N(CCC(=O)O)c2ccccc2)c1I
active: [5] 26.6 µM
not listed: [10] | [11]
inactive: all other assays above

CN1Cc2cc(C(=O)N3CCC(C4CCNCC4)CC3)ccc2N[C@@H](CC(=O)O)C1=O
not listed: [6]
inactive: all other assays above

CCOCCn1c(C2CCN(CCc3ccc(C(C)(C)C(=O)O)cc3)CC2)nc2ccccc21
not listed: [7] | [8]
inactive: all other assays above

COC(=O)CC(=O)C(C)(C)C
not listed: [7] | [9] | [11]
inactive: all other assays above

Cn1c(=O)c2c(ncn2CC(=O)O)n(C)c1=O
not listed: [10]
inactive: all other assays above

ON(Cc1ccccc1)Cc1ccccc1
active: [5] 34.4 µM | [6] 35.6 µM | [10] 7.1 µM | [7] 5.64 µM | [9] 10 µM
not listed: [11]
inactive: all other assays above

Nc1ccc(S(=O)(=O)O)c(N)c1
active: [10] 31.7 µM | [7] 22.4 µM
not listed: [6]
inactive: all other assays above

CCCCC(CC)CNCC(CC)CCCC (configuration not stated)
active: [6] 0.199 µM | [10] 35.3 µM
not listed: [7]
inactive: all other assays above

CCC(C)(C)C1CCC(O)CC1 (configuration not stated)
not listed: [6] | [7] | [8] | [9]
inactive: all other assays above

CC(C)OCC1CO1 (configuration not stated)
not listed: [6]
inactive: all other assays above

CC(C)C(=O)O
inactive: all assays above

CC1=CC(=O)CC(C)(C)C1(O)/C=C/C(C)=C\C(=O)O (configuration not stated)
not listed: [7]
inactive: all other assays above

CC(=O)Nc1ccccc1C
not listed: [10]
inactive: all other assays above

O=C(CS)OCCOC(=O)CS
active: [7] 39.9 µM | [9] 28.3 µM
not listed: [11]
inactive: all other assays above

CCCCCCCC/C=C\CCCCCCCC(=O)OC
active: [7] 31.8 µM
inactive: all other assays above

OC(CCCN1CCCCC1)(c1ccccc1)c1ccccc1
active: [6] 0.11 µM
not listed: [9] | [10]
inactive: all other assays above

C=C(C)C(=O)OCCOC(=O)CC(C)=O
not listed: [7] | [9] | [11]
inactive: all other assays above

CC(C)c1nnc2ccc(-c3ocnc3-c3cc(F)ccc3F)cn12
active: [5] 48.6 µM | [10] 56.4 µM | [11] 5.64 µM | [7] 35.6 µM
not listed: [6]
inactive: all other assays above

CC(C)(C)C(=O)O
not listed: [7] | [10]
inactive: all other assays above

O=C(O)c1snc(Cl)c1Cl
not listed: [7] | [10] | [11]
inactive: all other assays above

CC(C)CCCCCCOC(=O)CCCCC(=O)OCCCCCCC(C)C
active: [7] 35.6 µM
not listed: [6] | [11]
inactive: all other assays above

C=CC(=C)CCCC(C)(C)OC(C)=O
not listed: [4] | [7]
inactive: all other assays above
